Data reported in PubChem BioAssay AID1259249 (Broad Institute, 2017).
“And” between values parts separate entries of the source, which are not always exact repeats. Equal entries are not always repeated. Among all 86,000 compounds or so, about 220 (0.26%) were called active.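 The calls were made as follows: active = mean growth activity at or below -80% and every replicate also at or below -80%; inconclusive = mean at or below -80% but some replicate above -80%; inactive = mean growth activity above -80%.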 Many of the other results were omitted from the sample, so actives are more common in it than they were.

assay: blockers of Clostridium difficile growth – HTS, primary screen (AID 1259249); settings: Clostridium difficile clinical isolate growth, OD600, 24 h; hits give low values; screened at 16 µg/mL (by protocol);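 also: 0% = DMSO wells and -100% = levofloxacin 16 µg/mL wells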

Growth activity, negative = inhibition, inactive:
CCCNC(=O)N1[C@H](CO)[C@@H]2c3ccccc3N(C(=O)C3CC3)C[C@@H]21 1.07%
O=C(C1CCCCC1)N1C[C@@H]2N[C@H](C1)C2c1ccc(-c2cccc(F)c2)cc1 (stereo not given in full) 56.1% and 10.9%
N#C[C@H]1[C@@H](c2ccccc2C2=CCCC2)[C@H](CO)N1C(=O)c1cccc(F)c1 -5.69%
CCCC(=O)N1CC2(CN(C(=O)NC(C)C)C2)c2c([nH]c3cc(OC)ccc23)[C@@H]1CO -10.9%
COCc1cn(CC[C@H]2CC[C@H](NC(=O)Cc3cccnc3)[C@H](CO)O2)nn1 1.58%
O=C(CN1CCOCC1)NCC[C@@H]1CC[C@@H](NC(=O)Nc2ccccc2)[C@H](CO)O1 0.549%
CC=Cc1ccc2n(c1=O)C[C@H]1[C@H](CO)[C@@H](C(=O)NC3CCCC3)N(Cc3cccnc3)[C@@H]21 (mixture of isomers) 1.31%
CCCC(=O)Nc1ccc2c(c1)OC[C@H](C)N(C(=O)CC)C[C@H](C)[C@@H](OC)CN(C)C2=O -5.26%
COc1ccc(S(=O)(=O)N2CC[C@@H]3[C@H](CO)Nc4ccc(C#Cc5cccc(OC)c5)cc4[C@@H]32)cc1 47.9%
CC(C)NC(=O)N1[C@@H]2CN(C(=O)C3CCCCC3)c3ccccc3[C@@H]2[C@@H]1CO -5.28%
COc1cc(C(=O)NC2CCN(C)CC2)ccc1Nc1ncc2c(n1)N(C1CCC(O)CC1)CCC(=O)N2C (stereo not given) -0.491%
COc1ccc2c3c(n(C)c2c1)[C@H](CO)N(C(=O)c1ccncc1)CC31CCN(CC2CC2)CC1 -4.02%
C/C=C/c1ccc([C@@H]2[C@H](CO)N(CCC(F)(F)F)C23CN(C(=O)CC)C3)cc1 8.71%
COCC(=O)N1CC(=O)N2[C@H](C1)[C@@H](c1ccc(C#Cc3cccc(OC)c3)cc1)[C@@H]2CO -20.7%
O=C(C[C@H]1C[C@@H]2c3cc(NC(=O)C4CCOCC4)ccc3O[C@@H]2[C@H](CO)O1)NCC1CC1 -3.84%
COc1ccccc1NC(=O)N1CC(=O)N2[C@H](C1)[C@H](c1ccc(C#Cc3ccccc3)cc1)[C@@H]2CO 12.6%
COc1ccc2c3c([nH]c2c1)[C@@H](CO)N(Cc1nccs1)CC31CCN(C(=O)C2CCCC2)CC1 1.43%
CO[C@@H]1CN(C)C(=O)c2cc(NC(=O)Nc3cccc(Cl)c3)ccc2OC[C@@H](C)N(C)C[C@@H]1C -2.08%
CC(=O)N1CC[C@@H]2[C@H](CO)Nc3ccc(C#Cc4ccccc4F)cc3[C@@H]21 -13.8%
CCCNC(=O)N1CC2(CCN(Cc3ccc(F)cc3)CC2)c2c([nH]c3cc(OC)ccc23)[C@@H]1CO -2.16%
O=C(c1cccc(F)c1)N1CC[C@@H]2[C@H](CO)Nc3ccc(C#Cc4ccccc4)cc3[C@@H]21 0.292%
CO[C@H]1O[C@H](CO)[C@@H](OC(=O)Nc2ccc(C(F)(F)F)cc2)[C@H](OC(=O)Nc2ccc3c(c2)OCO3)[C@H]1OC(=O)Nc1ccc2c(c1)OCO2 16.4%
CN1C(=O)c2cc(NC(=O)C3CC3)ccc2OC[C@@H]2O[C@H](CC(=O)NCC3CCCCC3)CC[C@@H]21 -3.31%
COc1ccc2c3c(n(C)c2c1)[C@H](CO)N(S(=O)(=O)c1ccc(C)cc1)CC31CCN(C(=O)c2ccccn2)CC1 3.65%
C[C@@H]1CCCCO[C@@H](CN(C)C(=O)Nc2ccc3c(c2)OCO3)[C@H](C)CN([C@H](C)CO)C(=O)c2cc(NC(=O)CCCN(C)C)ccc2O1 5.23%
CCCC#Cc1ccc([C@@H]2[C@@H](C#N)N(C(=O)C3CC3)[C@H]2CO)cc1 -16.8%
COCC#Cc1ccc([C@@H]2[C@H](CO)N3C(=O)CN(C(=O)C4CCC4)C[C@@H]23)cc1 -5.13%
COc1ccc(C#Cc2ccc([C@@H]3[C@H](CO)N4C(=O)CN(C(C)=O)C[C@@H]34)cc2)cc1 -6.73%
CN1c2ccc(-c3cccc(F)c3)cc2[C@H]2[C@H](CCN2C(=O)c2cccc(F)c2)[C@H]1CO -1.71%
COc1ccc2c3c([nH]c2c1)[C@H](CO)N(C(=O)Nc1ccc(F)cc1)CC31CN(S(=O)(=O)c2cccc(F)c2)C1 0.0849%
COC(=O)C[C@H]1C[C@H]2c3cc(NC(=O)Nc4ccccc4F)ccc3O[C@H]2[C@H](CO)O1 2.15%
COc1cccc(NC(=O)N2C[C@@H](O)COC[C@@H]3O[C@@H](CC(=O)NC4CCC4)CC[C@H]32)c1 5.76%
CN(C)CC(=O)N[C@H]1CC[C@H](CCNC(=O)C2CCCCC2)O[C@H]1CO -2.36%
C[C@@H]1CCCCO[C@H](CN(C)CC2CCCCC2)[C@H](C)CN([C@H](C)CO)C(=O)c2cc(NS(=O)(=O)c3ccc(F)cc3)ccc2O1 11.3%
C[C@H](O)C#Cc1ccc2c(c1)O[C@@H](CN(C)C(=O)C1CCCCC1)[C@H](C)CN([C@@H](C)CO)S2(=O)=O -2.82%
O=C(C1CCOCC1)N1CC(=O)N2[C@H](CO)[C@H](c3ccc(C#Cc4cccc(F)c4)cc3)[C@H]2C1 -20.7%
C[C@@H]1CCCCO[C@@H](CN(C)C(=O)NC2CCCCC2)[C@H](C)CN([C@H](C)CO)C(=O)c2cc(NC(=O)Nc3cccc4ccccc34)ccc2O1 2.69%
CCCN1[C@H](C(=O)N[C@H](C)c2ccccc2)[C@@H](CO)[C@@H]2Cn3c(ccc(-c4cccc(F)c4)c3=O)[C@@H]21 14.4%
Cc1ccccc1S(=O)(=O)NCC[C@@H]1CC[C@H](NC(=O)C2CCC2)[C@@H](CO)O1 2.36%
O=C(C1CCC1)N1C[C@H]2[C@@H](c3ccccc31)[C@H](CO)N2C(=O)Nc1cccc(F)c1 -2.73%
